# Measured values reported in PubChem BioAssay (EPA / NIEHS).
# Where “and” joins values, the source holds several entries; their conditions need not be identical. Identical values can stand only once. Inconclusive results are not listed. Calls of active or inactive are those of the source. The calls were made as follows, unless noted: active = hit-call score of the fitted dose curve at least 0.9, where 1 is the maximum; inconclusive = response in the unintended direction; inactive = score below 0.9.
# Experiments:
# [1] = test system: zebrafish Estrogen Receptor (ER2b), gene 317733; experiment: ATG_zfER2b_XSP2: Attagene TRANS-FACTORIAL Multi-Species (XSP2) HepG2 Assay for zebrafish Estrogen Receptor (ER2b) (AID 2283823);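 also: fitted upward as reporter gain over DMSO so potency reflects activation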
# How it was run: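 Cells used were HepG2, transiently transfected with chimeric nuclear receptor-Gal4 reporter units. After 24 h of chemical treatment, reporter transcripts were amplified by RT-PCR, labelled and sized by capillary electrophoresis, with induction analysed relative to DMSO.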
# [2] = test system: frog Estrogen Receptor (ER2), gene 100174814; experiment: ATG_frER2_XSP2: Attagene TRANS-FACTORIAL Multi-Species (XSP2) HepG2 Assay for frog Estrogen Receptor (ER2) (AID 2283828)
# How it was run: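 HepG2 cells transiently transfected with multiplexed GAL4-UAS reporter units expressing chimeric frog ER2–Gal4 protein; reporter mRNA measured 24 h after chemical dosing by RT-PCR, fluorescent labeling and capillary electrophoresis. Gain-of-signal fitted relative to DMSO baseline.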
# [3] = biological target: Peroxisome proliferator-activated receptor gamma (Homo sapiens) (UniProt P37231); experiment: ATG_hPPARg_XSP2: Attagene TRANS-FACTORIAL Multi-Species (XSP2) HepG2 Assay for human Peroxisome Proliferator-activated Receptor gamma (PPARg) (AID 2283829);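 also: actives raise reporter mRNA above DMSO so AC50 reflects PPARg activation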
# How it was run: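 After transfecting HepG2 with GAL4-UAS reporter constructs, cells are dosed for 24 h; total RNA is reverse-transcribed, PCR-amplified, FAM-labeled, HpaI-digested and resolved by capillary electrophoresis. Activity is measured as mRNA induction relative to DMSO.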
# [4] = biological target: mouse Peroxisome Proliferator-activated Receptor gamma (PPARg), Pparg (gene 19016) (UniProt P37238); experiment: ATG_mPPARg_XSP2: Attagene TRANS-FACTORIAL Multi-Species (XSP2) HepG2 Assay for mouse Peroxisome Proliferator-activated Receptor gamma (PPARg) (AID 2283830);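 also: hits are gains in reporter mRNA above DMSO so AC50 marks activation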
# How it was run: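 HepG2 cells transiently transfected with GAL4-UAS reporter units for chimeric NR-Gal4 proteins including mouse PPARg, exposed 24 h; medium contained 3 nM 6-alpha-fluorotestosterone and 1.5 nM norgestrel. Reporter mRNA quantified by RT-PCR, HpaI digestion and capillary electrophoresis, vs DMSO.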
# [5] = test system: zebrafish Peroxisome Proliferator-activated Receptor gamma (PPARg), gene 557037; experiment: ATG_zfPPARg_XSP2: Attagene TRANS-FACTORIAL Multi-Species (XSP2) HepG2 Assay for zebrafish Peroxisome Proliferator-activated Receptor gamma (PPARg) (AID 2283833);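 also: actives increase reporter signal over DMSO so AC50 reflects activation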
# How it was run: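 Multi-species TRANS format in HepG2, 24 h dosing; medium also contained 3 nM 6-alpha-fluorotestosterone and 1.5 nM norgestrel to stimulate androgen receptor. Zebrafish PPARg-GAL4 induced reporter mRNA was measured by RT-PCR/capillary electrophoresis.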
# [6] = test system: turtle Thyroid Hormone Receptor, alpha (TRa), gene 101949057; experiment: ATG_trTRa_XSP2: Attagene TRANS-FACTORIAL Multi-Species (XSP1) HepG2 Assay for turtle Thyroid Hormone Receptor, alpha (TRa) (AID 2283834);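 also: hits raise reporter mRNA over the DMSO baseline so AC50 marks activators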
# How it was run: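 Transfection of HepG2 with multiple reporter transcription units, then chemical dosing for 24 h. Total RNA was reverse-transcribed, reporter sequences PCR-amplified and FAM-labelled, then sized by capillary electrophoresis. DMSO served as baseline.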
# [7] = ATG_M_61_XSP2: Attagene TRANS-FACTORIAL Multi-Species (XSP2) HepG2 Assay for M61 Transcription Factor (Internal Marker) (AID 2283835; active = hit-call score of the fitted dose curve at least 0.9, where 1 is the maximum; inactive = score below 0.9;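 also: active means a rise in signal above the DMSO baseline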)
# How it was run: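 HepG2 cells transiently transfected with multiple GAL4-UAS reporter units; reporter mRNA measured 24 h after dosing by RT-PCR, fluorescent labelling and capillary electrophoresis. Medium contained 3 nM 6-alpha-fluorotestosterone and 1.5 nM norgestrel; internal marker, DMSO baseline.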
# [8] = biological target: zebrafish Thyroid Hormone Receptor beta (TRb), thrb (gene 30607) (UniProt Q9PVE4); experiment: ATG_zfTRb_XSP2: Attagene TRANS-FACTORIAL Multi-Species (XSP1) HepG2 Assay for zebrafish Thyroid Hormone Receptor beta (TRb) (AID 2283836);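 as to AC50: potency for induction of reporter signal above DMSO so agonist direction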
# How it was run: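 HepG2 cells transiently transfected with multiplexed GAL4-UAS reporter units expressing chimeric NR-Gal4 proteins; read 24 h after dosing. Reporter mRNA quantified by RT-PCR, 6-FAM labelling, HpaI digest and capillary electrophoresis; gain of signal fitted relative to DMSO.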
# [9] = biological target: human Thyroid hormone Receptor alpha (TRa), THRA (gene 7067) (UniProt P10827); experiment: ATG_hTRa_XSP2: Attagene TRANS-FACTORIAL Multi-Species (XSP2) HepG2 Assay for human Thyroid hormone Receptor alpha (TRa) (AID 2283838)
# How it was run: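 HepG2 cells transiently transfected with multiplexed GAL4-UAS reporter units and exogenous NR-GAL4 chimeras; 24 h chemical exposure with 3 nM 6-alpha-fluorotestosterone and 1.5 nM norgestrel present. Reporter mRNA measured by RT-PCR, FAM labelling, HpaI digestion, capillary electrophoresis; gain-of-signal versus DMSO.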
# [10] = biological target: frog Thyroid hormone Receptor alpha (TRa), thra-a (gene 397942) (UniProt P15204); experiment: ATG_frTRa_XSP2: Attagene TRANS-FACTORIAL Multi-Species (XSP2) HepG2 Assay for frog Thyroid hormone Receptor alpha (TRa) (AID 2283839);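 as to AC50: AC50 reflects induction of frog TRa-driven reporter mRNA above DMSO baseline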
# How it was run: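 Transfect HepG2 with multiple reporter units (GAL4-UAS), dose chemical, incubate 24 h. Isolate RNA, reverse-transcribe, PCR-amplify reporter, label with 6-FAM by primer extension, digest with HpaI, run capillary electrophoresis; induction scored against DMSO.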
# [11] = biological target: human Thyroid hormone Receptor beta (TRb), THRB (gene 7068) (UniProt P10828); experiment: ATG_hTRb_XSP2: Attagene TRANS-FACTORIAL Multi-Species (XSP2) HepG2 Assay for human Thyroid hormone Receptor beta (TRb) (AID 2283840);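 also: actives raise reporter mRNA so potency reflects agonist-like gain of signal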
# How it was run: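 Transient transfection of human HepG2 with multi-species NR-Gal4/GAL4-UAS reporter constructs; 24 h compound treatment; RNA isolation, reverse transcription, PCR and HpaI digest; capillary electrophoresis of labeled fragments; activity fitted upward versus DMSO.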
# [12] = test system: Sodium/Iodide Symporter (NIS), SLC5A5 (gene 6528); experiment: CPHEA_Stoker_NIS_Inhibition_RAIU: CPHEA's Radioactive Iodide Uptake (RAIU) Assay for Sodium/Iodide Symporter (NIS) Inhibition, Stoker and Laws Labs (AID 2283841)
# How it was run: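 HEK293T cells stably expressing human NIS (hNIS-HEK293T-EPA) were exposed to test chemicals at 0.001–100uM (0.5% final DMSO) with 125I at a final 329pM in HBSS/10mM HEPES pH 7.4. After 2 hours at room temperature and ice-cold washes, intracellular 125I was counted as CPM and normalized to DMSO wells.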
# [13] = CPHEA_Stoker_NIS_Cytotoxicity: Cytotoxicity Assessment for CPHEA's Radioactive Iodide Uptake (RAIU) Assay for Sodium/Iodide Symporter (NIS) Inhibition, Stoker and Laws Labs (AID 2283897);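 as to AC50: active means loss of ATP signal versus DMSO meaning cytotoxicity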
# How it was run: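 hNIS-HEK293T-EPA human kidney cells were exposed for 2 hours at room temperature to test chemicals (0.001–100uM, 0.5% final DMSO) in HEPES-buffered HBSS, pH 7.4. Viability was read as ATP content by luciferase bioluminescence, loss of signal versus DMSO.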
# [14] = test system: frog Estrogen Receptor (ER), gene 398734; experiment: ATG_frER1_XSP2: Attagene TRANS-FACTORIAL Multi-Species (XSP2) HepG2 Assay for frog Estrogen Receptor (ER) (AID 2283821);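 also: hits raise reporter mRNA above DMSO baseline so potency means agonist or activator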
# How it was run: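 HepG2 cells transiently transfected with GAL4-UAS reporter units expressing a chimeric frog ER-Gal4 protein; 24 h exposure. Reporter mRNA quantified by RT-PCR, fluorescent labelling and capillary electrophoresis; gain of signal fitted against DMSO baseline.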
# [15] = biological target: Estrogen receptor (Homo sapiens) (UniProt P03372); experiment: ATG_hERa_XSP2: Attagene TRANS-FACTORIAL Multi-Species (XSP2) HepG2 Assay for human Estrogen Receptor (ERa) (AID 2283827)
# How it was run: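 HepG2 cells transiently transfected with multiplexed GAL4-UAS reporters driven by chimeric receptor-Gal4 proteins, dosed 24 h with 3 nM 6-alpha-fluorotestosterone and 1.5 nM norgestrel present. Reporter mRNA by RT-PCR and capillary electrophoresis; gain-of-signal fit versus DMSO.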
# [16] = biological target: zebrafish Thyroid Hormone Receptor alpha (TRa), thraa (gene 30670) (UniProt Q98867); experiment: ATG_zfTRa_XSP2: Attagene TRANS-FACTORIAL Multi-Species (XSP1) HepG2 Assay for zebrafish Thyroid Hormone Receptor alpha (TRa) (AID 2283832);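 also: actives raise zebrafish TRa-Gal4 reporter transcript above DMSO baseline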
# How it was run: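 HepG2 cells transiently transfected with multiplexed GAL4-UAS reporter units expressing chimeric NR-Gal4 proteins; 24 h after dosing, reporter mRNA measured by RT-PCR, FAM labelling, HpaI digestion and capillary electrophoresis; gain of signal versus DMSO baseline.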
# [17] = ATG_M_19_XSP2: Attagene TRANS-FACTORIAL Multi-Species (XSP2) HepG2 Assay for M32 Transcription Factor (Internal Marker) (AID 2283822)
# How it was run: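 Internal background marker in a multi-species nuclear receptor TRANS panel: transfected HepG2 cells exposed 24 h, with 3 nM 6-alpha-fluorotestosterone and 1.5 nM norgestrel present. Readout is RT-PCR of reporter transcripts resolved by capillary electrophoresis, gain-of-signal versus DMSO.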
# [18] = test system: frog Androgen Receptor (AR), gene 399456; experiment: ATG_frAR_XSP2: Attagene TRANS-FACTORIAL Multi-Species (XSP2) HepG2 Assay for frog Androgen Receptor (AR) (AID 2283824);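 also: actives raise reporter signal above DMSO so AC50 reflects agonist-like induction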
# How it was run: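 HepG2 cells transiently transfected with GAL4-UAS reporter units and frog (Xenopus laevis) AR-Gal4 chimera; reporter mRNA measured 24 h after dosing by RT-PCR and capillary electrophoresis. Gain of signal fitted relative to DMSO baseline.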
# [19] = ATG_M_32_XSP2: Attagene TRANS-FACTORIAL Multi-Species (XSP2) HepG2 Assay for M19 Transcription Factor (Internal Marker) (AID 2283826)
# How it was run: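 Transfected HepG2 (multiplexed GAL4-UAS reporters), 24 h chemical exposure, 3 nM 6-alpha-fluorotestosterone + 1.5 nM norgestrel added. RNA → oligo(dT) RT → PCR → 6-FAM primer extension → HpaI cut → CE. Fitted upward vs DMSO.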
# Chain of frog Thyroid hormone Receptor alpha (TRa), thra-a (gene 397942) (P15204 whole entry, looked up, the tested form may be a part): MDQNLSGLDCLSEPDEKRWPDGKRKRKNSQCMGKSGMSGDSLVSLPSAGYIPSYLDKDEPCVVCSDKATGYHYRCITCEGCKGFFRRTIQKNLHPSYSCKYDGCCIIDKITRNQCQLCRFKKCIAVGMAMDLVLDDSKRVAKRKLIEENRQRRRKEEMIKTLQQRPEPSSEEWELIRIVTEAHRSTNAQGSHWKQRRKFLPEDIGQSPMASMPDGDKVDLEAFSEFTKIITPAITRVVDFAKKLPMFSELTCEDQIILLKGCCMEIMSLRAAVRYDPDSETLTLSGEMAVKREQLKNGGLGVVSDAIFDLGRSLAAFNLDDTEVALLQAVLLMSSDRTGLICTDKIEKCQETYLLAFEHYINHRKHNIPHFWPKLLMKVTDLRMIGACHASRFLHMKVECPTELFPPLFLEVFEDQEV
# Chain of Peroxisome proliferator-activated receptor gamma (Homo sapiens) (P37231 whole entry, looked up, the tested form may be a part): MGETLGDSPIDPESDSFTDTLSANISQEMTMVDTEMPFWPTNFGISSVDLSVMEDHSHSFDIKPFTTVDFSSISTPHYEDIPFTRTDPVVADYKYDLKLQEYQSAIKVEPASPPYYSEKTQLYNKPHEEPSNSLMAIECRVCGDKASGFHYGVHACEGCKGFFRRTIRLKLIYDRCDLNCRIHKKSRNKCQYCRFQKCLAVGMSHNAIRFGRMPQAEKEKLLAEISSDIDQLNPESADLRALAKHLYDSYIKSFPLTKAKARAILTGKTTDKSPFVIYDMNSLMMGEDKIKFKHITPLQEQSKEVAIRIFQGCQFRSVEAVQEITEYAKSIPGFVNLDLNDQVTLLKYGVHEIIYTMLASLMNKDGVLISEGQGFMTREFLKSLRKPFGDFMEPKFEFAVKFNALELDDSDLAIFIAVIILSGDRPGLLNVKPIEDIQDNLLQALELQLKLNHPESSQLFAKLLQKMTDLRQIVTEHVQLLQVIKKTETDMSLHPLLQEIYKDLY
# Chain of human Thyroid hormone Receptor beta (TRb), THRB (gene 7068) (P10828 whole entry, looked up, the tested form may be a part): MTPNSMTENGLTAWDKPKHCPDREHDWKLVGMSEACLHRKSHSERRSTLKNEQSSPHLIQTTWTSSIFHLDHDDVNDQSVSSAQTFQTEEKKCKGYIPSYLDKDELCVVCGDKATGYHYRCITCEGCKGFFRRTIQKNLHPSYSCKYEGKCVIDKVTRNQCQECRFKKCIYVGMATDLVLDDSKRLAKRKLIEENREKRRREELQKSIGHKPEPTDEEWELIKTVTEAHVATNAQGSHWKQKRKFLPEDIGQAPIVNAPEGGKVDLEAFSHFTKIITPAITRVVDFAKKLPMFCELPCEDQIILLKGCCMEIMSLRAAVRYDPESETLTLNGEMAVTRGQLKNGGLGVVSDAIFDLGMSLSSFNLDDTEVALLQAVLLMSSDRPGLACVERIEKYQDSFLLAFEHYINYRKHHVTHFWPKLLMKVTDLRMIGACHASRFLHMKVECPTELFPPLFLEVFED
# Chain of zebrafish Thyroid Hormone Receptor beta (TRb), thrb (gene 30607) (Q9PVE4 whole entry, looked up, the tested form may be a part): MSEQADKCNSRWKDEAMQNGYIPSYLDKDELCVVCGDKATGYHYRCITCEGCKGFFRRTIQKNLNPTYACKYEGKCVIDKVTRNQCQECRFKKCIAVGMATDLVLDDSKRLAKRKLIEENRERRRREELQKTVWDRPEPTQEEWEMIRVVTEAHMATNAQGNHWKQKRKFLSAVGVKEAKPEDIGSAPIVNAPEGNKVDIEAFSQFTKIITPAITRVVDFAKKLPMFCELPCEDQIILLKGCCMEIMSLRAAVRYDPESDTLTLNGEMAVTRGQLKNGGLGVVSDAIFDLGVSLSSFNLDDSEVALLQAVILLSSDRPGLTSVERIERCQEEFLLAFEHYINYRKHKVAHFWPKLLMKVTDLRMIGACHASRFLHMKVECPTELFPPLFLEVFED
# Chain of human Thyroid hormone Receptor alpha (TRa), THRA (gene 7067) (P10827 whole entry, looked up, the tested form may be a part): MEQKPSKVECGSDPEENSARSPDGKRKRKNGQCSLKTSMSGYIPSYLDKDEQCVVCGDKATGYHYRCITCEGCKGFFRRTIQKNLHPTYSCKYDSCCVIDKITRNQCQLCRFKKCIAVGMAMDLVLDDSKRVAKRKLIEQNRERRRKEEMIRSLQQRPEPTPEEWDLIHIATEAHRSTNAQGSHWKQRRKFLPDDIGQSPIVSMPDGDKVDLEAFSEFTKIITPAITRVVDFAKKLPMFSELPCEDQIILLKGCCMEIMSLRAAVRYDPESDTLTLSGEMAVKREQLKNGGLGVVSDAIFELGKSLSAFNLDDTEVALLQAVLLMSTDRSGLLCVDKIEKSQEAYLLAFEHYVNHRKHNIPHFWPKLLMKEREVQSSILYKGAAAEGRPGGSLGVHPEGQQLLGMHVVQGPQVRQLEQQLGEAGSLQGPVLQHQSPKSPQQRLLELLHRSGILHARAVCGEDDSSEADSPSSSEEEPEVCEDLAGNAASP
# Chain of zebrafish Thyroid Hormone Receptor alpha (TRa), thraa (gene 30670) (Q98867 whole entry, looked up, the tested form may be a part): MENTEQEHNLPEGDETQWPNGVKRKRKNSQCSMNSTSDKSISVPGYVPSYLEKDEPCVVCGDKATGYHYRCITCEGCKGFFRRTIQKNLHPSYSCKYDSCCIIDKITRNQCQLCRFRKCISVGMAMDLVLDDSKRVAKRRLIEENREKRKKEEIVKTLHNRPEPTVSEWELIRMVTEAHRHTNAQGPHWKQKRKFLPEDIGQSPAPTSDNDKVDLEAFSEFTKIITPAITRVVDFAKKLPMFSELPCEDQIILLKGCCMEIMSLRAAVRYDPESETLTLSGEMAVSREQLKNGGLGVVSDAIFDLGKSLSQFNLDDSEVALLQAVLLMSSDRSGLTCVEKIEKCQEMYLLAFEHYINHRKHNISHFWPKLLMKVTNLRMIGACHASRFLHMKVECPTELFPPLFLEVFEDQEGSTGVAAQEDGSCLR
# Chain of mouse Peroxisome Proliferator-activated Receptor gamma (PPARg), Pparg (gene 19016) (P37238 whole entry, looked up, the tested form may be a part): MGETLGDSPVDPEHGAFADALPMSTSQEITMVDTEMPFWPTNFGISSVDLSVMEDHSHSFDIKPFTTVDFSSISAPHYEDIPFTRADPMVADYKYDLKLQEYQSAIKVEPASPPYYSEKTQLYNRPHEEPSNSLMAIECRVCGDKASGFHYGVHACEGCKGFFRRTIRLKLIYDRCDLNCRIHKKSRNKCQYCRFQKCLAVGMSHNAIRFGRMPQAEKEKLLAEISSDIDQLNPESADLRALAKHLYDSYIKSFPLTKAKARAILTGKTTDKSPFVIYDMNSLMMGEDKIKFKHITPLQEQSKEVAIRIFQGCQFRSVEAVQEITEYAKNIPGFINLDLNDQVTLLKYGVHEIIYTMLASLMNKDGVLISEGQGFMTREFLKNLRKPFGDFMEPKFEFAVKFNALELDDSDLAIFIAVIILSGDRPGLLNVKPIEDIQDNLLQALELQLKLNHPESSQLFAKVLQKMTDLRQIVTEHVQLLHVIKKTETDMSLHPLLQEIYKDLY
# Chain of Estrogen receptor (Homo sapiens) (P03372 whole entry, looked up, the tested form may be a part): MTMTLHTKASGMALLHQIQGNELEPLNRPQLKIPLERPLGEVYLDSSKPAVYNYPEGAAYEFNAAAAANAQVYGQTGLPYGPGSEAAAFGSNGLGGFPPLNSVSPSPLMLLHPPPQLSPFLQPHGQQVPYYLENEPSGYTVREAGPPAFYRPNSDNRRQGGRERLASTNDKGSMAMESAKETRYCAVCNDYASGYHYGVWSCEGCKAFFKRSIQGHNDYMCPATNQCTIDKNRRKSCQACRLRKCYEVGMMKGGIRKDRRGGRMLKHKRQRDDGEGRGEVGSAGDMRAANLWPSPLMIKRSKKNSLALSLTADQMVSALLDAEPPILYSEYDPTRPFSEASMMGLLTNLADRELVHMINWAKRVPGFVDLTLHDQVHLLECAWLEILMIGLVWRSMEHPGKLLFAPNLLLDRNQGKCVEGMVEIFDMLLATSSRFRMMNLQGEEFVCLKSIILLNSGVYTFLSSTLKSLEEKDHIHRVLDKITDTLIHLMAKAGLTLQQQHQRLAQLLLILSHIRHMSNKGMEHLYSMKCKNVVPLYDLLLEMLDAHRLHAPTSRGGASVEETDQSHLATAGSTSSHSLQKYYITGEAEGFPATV
smiles,measurement,setting,value
Oc1ccc(Cl)cc1Cc1ccccc1,AC50,[1],14.6 µM (active)
same,outcome,[2],inactive
same,AC50,[3],10 µM (active)
same,outcome,[4],inactive
same,outcome,[5],inactive
same,outcome,[6],inactive
same,outcome,[7],inactive
same,AC50,[8],10 µM (active)
same,outcome,[9],inactive
same,AC50,[10],10 µM (active)
same,outcome,[11],inactive
same,AC50,[12],50 µM (active) and 11.2 µM (active) and 21.7 µM (active)
same,AC50,[13],24.9 µM (active) and 50 µM (active)
CC(C)OC(=O)Nc1cccc(Cl)c1,outcome,[12],inactive
same,outcome,[13],inactive
O=S1OCC2C(CO1)C1(Cl)C(Cl)=C(Cl)C2(Cl)C1(Cl)Cl (stereo not given),outcome,[14],inactive
same,AC50,[1],10 µM (active)
same,AC50,[15],1.04 µM (active)
same,outcome,[2],inactive
same,outcome,[3],inactive
same,outcome,[16],inactive
same,outcome,[7],inactive
same,outcome,[8],inactive
same,outcome,[10],inactive
same,outcome,[11],inactive
same,AC50,[12],50 µM (active)
same,outcome,[13],inactive
O=C(O)C(F)(F)C(F)(F)C(F)(F)C(F)(F)C(F)(F)C(F)(F)C(F)(F)F,outcome,[14],inactive
same,outcome,[17],inactive
same,AC50,[1],124 µM (active)
same,outcome,[18],inactive
same,outcome,[19],inactive
same,AC50,[2],64.1 µM (active)
same,outcome,[5],inactive
same,outcome,[7],inactive
same,outcome,[8],inactive
same,outcome,[10],inactive
same,outcome,[11],inactive
same,outcome,[12],inactive
CCc1ccc(C(=O)NN(C(=O)c2cc(C)cc(C)c2)C(C)(C)C)cc1,outcome,[12],inactive
same,outcome,[13],inactive
Oc1cc(Cl)ccc1Oc1ccc(Cl)cc1Cl,outcome,[14],inactive
same,AC50,[1],16.1 µM (active)
same,outcome,[19],inactive
same,outcome,[2],inactive
same,AC50,[3],11.1 µM (active)
same,AC50,[4],15 µM (active)
same,outcome,[16],inactive
same,outcome,[5],inactive
same,AC50,[6],4.84 µM (active)
same,outcome,[7],inactive
same,outcome,[8],inactive
same,outcome,[9],inactive
same,AC50,[10],2.46 µM (active)
same,AC50,[11],4.77 µM (active)
